Measurements as given in PubChem BioAssay (NCI).
This is part of a sample that, as a whole, favours compounds with a hit. Of some 83,000 tested, about 20% had one in any assay.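 Cell lines were cultured in 96-well plates, exposed to a single compound concentration, and assessed for percent growth 48 hours later.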 A number with no mark means an inactive call. Active and inactive are the calls of the source.

Tested on: MDA-MB-435 melanoma
Assay: NCI-60 one-dose screen, 48 h (100 = growth as untreated, 0 = no growth, -100 = all killed)
Details: 10 µM unless noted
Experimental: Growth inhibition of the MDA-MB-435 human Melanoma tumor cell line is measured as a screen for anti-cancer activity. Cells are grown in 96 well plates and exposed to the test compound for 48 hours. Compounds are tested at a single concentration, which is 10^-5 M for most compounds. The reported endpoint is percent growth (GI% or GIPRCNT), where numbers from 0 - 100% represent growth inhibition, and numbers from -100% - 0 represent cell death. For example, a value of 40 represents 60% growth inhibition. A value of 0 means no net growth occurred over the course of the experiment. A value of -40 indicates 40% of cells at the beginning of the experiment died by the end of the experiment. A value of -100 means all cells are dead at the end of the experiment.
NCI-60 Human Tumor Cell Lines Screen was performed using the standard one-dose NCI protocol, which is described in more detail at https://dtp.cancer.gov/discovery_development/nci-60/default.htm.
Compounds with GIPRCNT values below 10 were considered active. Activity score was based on GIPRCNT using the following formula: […]
Score is 0 for GIPRCNT values of 100 or above, 50 for GIPRCNT values of 0, and 100 for GIPRCNT values of -100.

SMILES	growth
COC(=O)[C@]1(C)CC[C@]2(C)CC[C@]3(C)C(=CC(=O)[C@@H]4[C@@]5(C)CCC(=O)NC(C)(C)[C@@H]5CC[C@]43C)[C@@H]2C1	-48.8% [100 µM] (active)
N#C/C(C(=O)c1ccccc1)=C1/C(=O)Nc2ccc(F)cc21	107%
Cc1cnc([C@]23CC[C@@H](C)[C@H](C)[C@H]2C2=CC[C@@H]4[C@@]5(C)Cc6c([nH]c7ccccc67)C(C)(C)[C@@H]5CC[C@@]4(C)[C@]2(C)CC3)o1	-16.7% [100 µM] (active)
CCOC(=O)COc1ccc2c(c1)O/C(=C\c1ccc(O)cc1)C2=O	102%
C[C@H]1[C@H](C)CC[C@]2(C(=O)O)CC[C@]3(C)C(=CC[C@@H]4[C@@]5(C)C/C(=C/c6ccco6)C(=O)C(C)(C)[C@@H]5CC[C@]43C)[C@H]12	-85.1% [100 µM] (active)
C=C(C)C1CCC2(C(=O)O)CCC3(C)C(CCC4C5(C)CCC(OC(=O)NCc6ccccc6)C(C)(C)C5CCC43C)C12 (stereo not given)	58.7%
CCOc1ccc(/C=C(\C#N)c2cc3ccccc3[nH]2)cc1	-28.8% (active)
CCCc1cc2cc(-n3nc(C)c4c3CC(C)(C)CC4=O)cc(NC3CCSCC3)c2c(=O)[nH]1	26.5%
CCN(CC)CCCOc1ccc2c(c1)O/C(=C\c1cccc(OC)c1)C2=O	91.9%
C#C[C@]1(O)CC[C@H]2[C@@H]3CC=C4c5nc(Nc6ncccn6)sc5CC[C@]4(C)[C@H]3CC[C@@]21C	50.5%
O=C1/C(=C/c2cccc(OCc3ccccc3)c2)Oc2cc(OCCN3CCCCC3)ccc21	85.4%
Cc1ccc(-c2cc(-c3ccc(C)cc3)nc(NCCNc3ccnc4cc(Cl)ccc34)n2)cc1	-76.4% (active)
O=C(NCc1ccc(Cn2c(=O)sn(-c3ccccc3)c2=O)cc1)OCc1ccc2c(Br)cc(Br)c(O)c2n1	-77.6% (active)
O=C1CC(c2ccccc2)Cc2nc3ccc(Br)cc3cc21 (stereo not given)	-39.8% (active)
O=[N+]([O-])c1cc(CCl)ccc1OCCBr	104%
O=C(Nc1ccccc1)Nc1ccc(C(=O)/C=C/c2ccc(N3CCCC3)cc2)cc1	4.29% (active)
CSc1nc(N)c(N=Nc2ccc(S(=O)(=O)Nc3nnc(C)s3)cc2)c(=O)[nH]1	128%
CCOC(=O)c1cnc2ccc(Br)cc2c1Nc1cccc(S(N)(=O)=O)c1	101%
CCC(Br)(CC)C(=O)c1ccc(OCC(=O)O)c(Cl)c1Cl	101%
CC1=C/C(=C(\c2cc(C)c(O)c(C(=O)O)c2)c2c(Cl)cccc2Cl)C=C(C(=O)O)C1=O	108%

SMILES	growth
CCOC(=O)c1nc2c3ccccc3ccn2c1C(=O)OC	96.5%
C=C(C)[C@@H]1CC[C@]2(C)[C@H](CC[C@@H]3[C@@H]([C@@](C)(O)CCC=C(C)C)CC[C@]32C)[C@@]1(C)CCC(=O)O	-36.7% [100 µM] (active)
CCCCCCCCCCCCNC(=S)N/N=C/c1ccccc1O	80.5%
COC(=O)[C@H](CC(C)C)NC(=O)NC(=O)NC(=O)CI	72.7%
Cc1ccc(-n2nc3n(/c2=N\C(=O)NS(=O)(=O)c2ccc(C)cc2)CCN3C2=NCCN2)cc1	97.3%
CCCCN(CCCC)CC(O)c1ccc(OCc2ccccc2)c2ccccc12 (stereo not given)	51.2%
C#CCOc1ccc(C2=NN(CC3CC3)C3N=C(Cl)c4ncn(CC5CC5)c4N23)cc1OCC#C (stereo not given)	80.8%
Cc1ccc(NC(=O)N[C@@H](Cc2cc(F)cc(F)c2)C(=O)N[C@@H]2C(=O)N3CCC[C@H]3C(=O)N3CCOC[C@H]3C(=O)N[C@@H](C)C(=O)N3C[C@H](C)C[C@H]3C(=O)O[C@H]2C)cc1	21%
O=C(NCCCCCCCNC(=O)OCc1ccc2c(Cl)cc(Cl)c(O)c2n1)OCc1ccc2c(Cl)cc(Cl)c(O)c2n1	-86.4% (active)
COc1c(B(O)O)cccc1-c1nc2ccc3[nH]ncc3c2c2c1CCC2	64%
N#Cc1c(Cl)nc(SCC2CO2)nc1-c1ccccc1 (stereo not given)	110%
COc1cc(-c2nc(SCCC(C)C)nc(Nc3ccc(S(N)(=O)=O)cc3)c2C#N)cc(OC)c1OC	22.2%
COc1ccc(OC)c([N+](=O)[O-])c1C(=O)CNC(C)=O	103%
CCOC(=O)c1ccc2nc(-c3c(C)nn(-c4ccccc4)c3N3CCOCC3)[nH]c2c1	99.4%
O=C(O)c1ccccc1C(F)(F)F	107%
O=C(Nc1ccc(Oc2ccc(F)cc2)c(Cl)c1)c1cccnn1	67.2%
CC1(C)[C@@H](NOCCCN)CC[C@]2(C)[C@H]3C(=O)C=C4[C@@H]5C[C@](C)(C(=O)O)CC[C@]5(C)CC[C@@]4(C)[C@]3(C)CC[C@@H]12	-59.1% [100 µM] (active)
O=C(O)CC1CCCCC1c1ccccc1 (stereo not given)	115%
COc1cc(/C=C/C(=O)/C=C/c2ccc(-n3ccnc3C)cc2)ccc1O	-3.29% (active)
CCOC(=O)n1cc(C2=C(c3ccc(OC)c(OC)c3)COC2=O)c2ccccc21	-18.4% (active)
